Mtb FBA inh – Mtb FBA enzyme inhibitors, primary screen, biochemical, fluorescence, strain H37Rv | 2.3% of 360,000 active | Fructose-bisphosphate aldolase (Mycobacterium tuberculosis (strain ATCC 25618 / H37Rv)), … | AID 588726, 2011 | purified M. tuberculosis FBA, fluorescence read-out | inhibition, % at 1 µM; in the data active = inhibition above about 27%;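 also: 0% = vehicle and 100% = reference inhibitor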
Mtb UGM inh – M. tuberculosis UGM enzyme inhibitors, primary screen, biochemical, fluorescence polarization, single point; inhibition, % at 10 µM; AID 504406, 2011; 0.06% of 320,000 active; purified UGM, fluorescence polarization probe displacement; in the data active = inhibition above about 10%, passing the limit was not always enough; inconclusive = no clear call, values can overlap the other calls
FadD28 binding – inhibitors of FadD28 bisubstrate probe binding, primary screen, biochemical, fluorescence polarization, single point. 0.22% of 360,000 active. Mycobacterium tuberculosis FadD28 fatty-acid-AMP ligase. inhibition, % at 12.5 µM. AID 588549, 2011; in the data active = inhibition above about 8.5%, passing the limit was not always enough; inconclusive = no clear call, values can overlap the other calls
Rv3671c protease – Rv3671c serine protease inhibitors, primary screen, biochemical, fluorescence polarization, M. tuberculosis H37Rv; inhibition, % at 5.96 µM; 0.048% of 320,000 active; P9WHR9; AID 2606, 2010; in the data active = inhibition above about 38%;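 also: extracellular domain of Rv3671c used as enzyme; 0% = enzyme with DMSO and 100% = no enzyme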
Target sequence (P9WHR9 whole entry, looked up, the tested form may be a part): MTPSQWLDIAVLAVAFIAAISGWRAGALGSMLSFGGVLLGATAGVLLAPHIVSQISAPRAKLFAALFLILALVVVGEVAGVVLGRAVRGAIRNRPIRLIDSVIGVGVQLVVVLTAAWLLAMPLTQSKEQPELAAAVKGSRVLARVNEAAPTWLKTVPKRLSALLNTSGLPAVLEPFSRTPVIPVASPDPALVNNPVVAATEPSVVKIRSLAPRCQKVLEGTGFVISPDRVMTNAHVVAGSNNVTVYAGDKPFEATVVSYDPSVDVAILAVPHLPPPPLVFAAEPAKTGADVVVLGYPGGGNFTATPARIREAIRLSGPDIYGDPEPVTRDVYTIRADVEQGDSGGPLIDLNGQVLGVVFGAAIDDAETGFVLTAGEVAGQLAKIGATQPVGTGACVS
GDH-TPI inh – GDH-TPI coupling enzyme inhibitors, primary screen, artefact control for M. tuberculosis FBA inhibitor project, biochemical, absorbance, full deck. 1.2% of 360,000 active. inhibition, % at 4.8 µM. GDH-TPI coupled enzyme counterscreen, NADH absorbance; in the data active = inhibition above about 30%;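 also: 0% = DMSO wells and 100% = wells lacking the enzyme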
Mtb bLac sens – beta-lactam sensitization of Mtb H37Rv, H37Rv; M. tuberculosis H37Rv growth with meropenem, percent inhibition; inhibition, % at 25 µM; 0.27% of 330,000 active; call rule not given here;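 also: growth measured after seven days incubation then overnight dye step; 0% = bacteria only wells and 100% = bacteria with antibiotic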
The depositor's hits bear a star; ? = inconclusive; . = not tested or not shown; + = active, no number. Shown are actives, neighbours in structure and some others; about 3.7% of the full set was active somewhere.

SMILES	Mtb FBA inh	Mtb UGM inh	FadD28 binding	Rv3671c protease	GDH-TPI inh	Mtb bLac sens
NC(=O)C1CCN(C(=O)c2ccc3nc(-c4ccccc4)c(-c4ccccc4)nc3c2)CC1	65.9*	0.3	-1.4	0.2	24.1	3.1
Cc1ccc2c(c1)c1nc3ccccc3nc1n2CCN1CCOCC1	-2.6	-1.8	-5.0	5.7	33.9*	56.4
Cn1cccc1/C=N/NC(=O)c1ccccn1	-0.9	-3.6	-0.5	5.9	30.9*	99.0
COc1ccccc1CN(C)C[C@H]1OCc2cnnn2CCCC(=O)N([C@H](C)CO)C[C@@H]1C	1.4	.	-0.9	.	1.4	.
CC(=O)C1=CCC(c2ccco2)N(S(=O)(=O)c2ccc(C)cc2)C1 (configuration not stated)	2.4	.	-4.1	.	.	.
N#Cc1nc(-c2cccs2)oc1NCc1ccc(Cl)cc1	+	0.6	0.2	2.9	7.5	-5.7
Cc1cc2c(cc1S(=O)(=O)NCc1ccc(N(C)C)cc1)OCC(=O)N2	1.8	-1.7	-0.6	-4.8	8.0	1.6
Cc1c(CC(=O)NCCCO)c(=O)oc2cc3c(cc12)CCC(C)(C)O3	182.8*	-0.4	-0.9	5.3	22.0	-6.0
CC1(Cc2ccc(F)cc2)C(=O)Nc2ccc(S(=O)(=O)NC3CCCCC3)cc21 (configuration not stated)	1.1	.	-2.9	.	1.3	.
COCCn1c(=NC(=O)c2ccc(S(=O)(=O)N3CCOCC3)cc2)sc2cc(S(N)(=O)=O)ccc21	0.2	6.4	-8.2	-10.9	32.8*	-9.1
CN(C(=O)COC(=O)c1ccc(Br)c(S(=O)(=O)N2CCOCC2)c1)C1CCCCC1	-2.8	-0.2	-4.7	3.9	-12.3	0.3
Cc1c(C(=O)/C=C/N(C)C)nnn1-c1ccc(F)c(Cl)c1	1.2	1.3	-0.8	-3.1	34.7*	-1.7
O=C(NCCNc1ccnc2cc(Cl)ccc12)c1ccccc1F	5.8	0.3	-1.9	1.8	42.9*	0.1
COc1ccc(C(CNC(=O)CN(C)S(=O)(=O)c2ccc(C)cc2)N2CCCC2)cc1 (configuration not stated)	-2.8	4.0	1.5	-2.5	4.7	0.5
COc1ccc(/C(C#N)=C/c2ccccn2)cc1	24.4	-1.2	-5.3	-11.2	31.9*	8.0
COc1cc(OCc2ccccc2)c(C(=O)/C=C/c2ccc3c(c2)OCO3)c(OC)c1OC	1.6	4.8	-0.6	-4.8	50.3*	-3.1
Cc1ccc(NC(=O)/C(=C\c2ccc3c(c2)OCO3)NC(=O)c2ccco2)cc1	-0.4	-0.9	2.1	-0.1	39.5*	-3.8
N#CCCCC1(CCCC#N)OCCO1	-0.6	.	-3.6	.	-2.3	.
O=C(/C=C/NCc1cccnc1)c1ccc(Br)cc1	-2.5	-0.3	-1.7	-4.1	53.7*	-0.8
O=C(N/N=C/c1ccco1)c1cccc(NC(=O)c2ccccc2Cl)c1	-1.1	1.9	-7.5	-12.3	31.6*	-7.0
CC1(C)CC(N2CCN(c3ccccc3)CC2)=CC(=[N+]2CCCC2)C1	-5.8	1.1	-4.3	-2.2	45.4*	3.9
Cc1ccccc1C(=O)N1CCC(C(=O)N(C)CC(=O)Nc2cccc(F)c2)CC1	-2.4	3.9	-3.4	-2.2	5.6	-1.6
COC(=O)c1cnn(-c2ccc(F)cc2F)c1/C=N/NC(N)=S	-0.9	-0.3	-1.9	7.0	36.0*	-10.7
Nc1nc2nn(-c3ccccc3)nc2c(=O)[nH]1	199.2*	0.7	.	-0.4	14.3	3.0
Fc1ccc(-c2cc3nc(-c4ccccc4)cc(N4CCOCC4)n3n2)cc1	7.2	-0.6	-1.4	5.7	6.5	1.9
SMILES	Mtb FBA inh	Mtb UGM inh	FadD28 binding	Rv3671c protease	GDH-TPI inh	Mtb bLac sens
COc1ccc2sc(-c3ccc(N(C)C)cc3)c(-c3cnc(OC)nc3)c2c1	7.1	-0.9	-1.6	3.7	14.4	3.0
CN(CC(=O)Nc1cccc(F)c1)C(=O)Cn1c(=O)cnc2ccccc21	0.3	-0.9	54.9*	-1.5	5.8	-4.2
Cc1ccc(Nc2c(-c3ccc(N4CCOCC4)cc3)nc3ncccn23)cc1	2.8	1.1	-2.9	-1.7	31.0*	9.5
O=C(N/N=C/c1cn(-c2ccccc2)nc1-c1cc2ccccc2o1)c1ccccc1Br	2.5	-1.5	-1.6	-9.5	30.9*	39.4
O=C(/C=C/c1cccc2ccccc12)N1CCOCC1	4.1	-5.9	-2.9	12.9	8.1	-3.3
CCOc1ccc(C(=O)Nc2nnc(NC(=S)Nc3ccccc3)s2)cc1	-2.4	1.6	-1.9	-39.8	40.2*	20.9
Cc1cc(Nc2nc3ccccc3[nH]c2=O)n(-c2ccccc2)n1	4.2	1.6	0.4	-12.5	42.5*	-3.3
CCCCN1CC(=O)N2[C@H]3c4cc(Cl)ccc4OC[C@@H]3[C@H](C(=O)OCC)[C@]2(C)C1=O	5.8	-0.7	-2.4	-5.7	2.6	-0.9
O=c1c2c3nc4ccccc4nc3n(CCN3CCOCC3)c2ncn1CCN1CCOCC1	21.8	.	-1.4	.	34.3*	.
CC(C)(C)c1ccc(C(=O)Nc2cccc(S(=O)(=O)NC3=NCCC3)c2)cc1	-2.2	-1.8	-0.6	0.1	0.3	5.0
COc1cccc(/C=N/NC(=O)c2[nH]c(C)c(C(=O)N/N=C/c3cccc(OC)c3O)c2C)c1O	1.3	0.0	-0.8	-24.4	43.4*	1.0
COc1ccc(OC)c(NC(=O)Nc2nc(C(N)C(C)C)cs2)c1 (configuration not stated)	-0.5	.	-2.1	.	13.7	.
Cc1ccc(-n2c(O)c(/C=N/N3CCOCC3)c(=O)[nH]c2=S)cc1	-1.9	2.1	0.1	-3.5	25.1	-3.8
Cc1cc(NC(=O)COC(=O)Cn2[nH]c(=O)c3ccccc3c2=O)c([N+](=O)[O-])cc1C	-0.5	0.3	0.2	-6.0	1.7	0.9
COCCNC(=O)CCc1c(C)nc2nc(-c3cc(OC)cc(OC)c3)nn2c1C	-2.7	-0.7	-0.5	-7.3	0.0	-0.5
Cc1ccc(C(=O)NCC(=O)N2CCCN(C)CC2)cc1C	4.0	-0.1	-0.7	-4.1	9.8	0.8
CCC(=O)N(c1nnc(SCC(=O)Nc2sccc2C(N)=O)s1)C1CC1	6.3	.	0.0	.	4.4	.
